Measurements from PubChem BioAssay AID1159580 (chemical genetic matrix, 2015).
“And” between values parts separate entries of the source, which are not always exact repeats. Equal values may be shown once. The campaign covered roughly 5,500 compounds. About 2,000 (36%) were called active. Roughly 18% stayed inconclusive and do not appear here. Cut-off read from the data, not from the text of the source: active = normalized growth mostly below about 0.91 (no sharp cut-off); inconclusive = no clear call, values can overlap the other calls; inactive = mostly above about 0.92. The list shows a part of the results.

Experiment: chemical genetic growth profiling, strain panel (AID 1159580);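 note: tested at 20 µM; growth read once vehicle control cultures reached saturation at 30 °C; 1 = growth at the plate median or of vehicle wells; lower values mean less growth of the strain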
Conditions: S. cerevisiae deletion strains, growth OD

Measured: normalized growth

CCC(=O)OCC(=O)[C@@]1(OC(=O)CC)[C@@H](C)CC2C3CCC4=CC(=O)C=C[C@]4(C)C3(F)[C@@H](O)C[C@@]21C (stereo partly drawn)
active: locus YAL013W, strain DEP1, stronger effect = lower value 0.876 | locus YBR021W, strain FUR4, stronger effect = lower value 0.779 | locus YDL035C, strain GPR1, stronger effect = lower value 0.846 | locus YDL134C, strain PPH21, stronger effect = lower value 0.844 | locus YDR162C, strain NBP2, stronger effect = lower value 0.708 | locus YER167W, strain BCK2, stronger effect = lower value 0.881 | locus YGR135W, strain pre9, stronger effect = lower value 0.863 | locus YGR252W, strain gcn5, stronger effect = lower value 0.71 | locus YIL066C, strain RNR3, stronger effect = lower value 0.806
inactive: locus YAL021C, strain ccr4, stronger effect = lower value 0.958 | locus YAL026C, strain drs2, stronger effect = lower value 1 | locus YAL030W, strain snc1, stronger effect = lower value 1 | locus YBL061C, strain skt5, stronger effect = lower value 1.01 | locus YBR009C, strain hhf1, stronger effect = lower value 0.999 | locus YBR023C, strain chs3, stronger effect = lower value 1.01 | locus YBR171W, strain sec66, stronger effect = lower value 1 | locus YBR229C, strain ROT2, stronger effect = lower value 0.925 | locus YBR231C, strain swc5, stronger effect = lower value 1.01 | locus YBR279W, strain paf1, stronger effect = lower value 1.01 | locus YCL011C, strain gbp2, stronger effect = lower value 0.988 | locus YCL016C, strain dcc1, stronger effect = lower value 1.01 | locus YCL029C, strain bik1, stronger effect = lower value 0.952 | locus YCL061C, strain MRC1, stronger effect = lower value 1.01 | locus YCL069W, strain vba3, stronger effect = lower value 0.996 | locus YCR088W, strain abp1, stronger effect = lower value 0.997 | locus YDL005C, strain med2, stronger effect = lower value 0.994 | locus YDL040C, strain nat1, stronger effect = lower value 1 | locus YDL074C, strain BRE1, stronger effect = lower value 0.793 | locus YDL101C, strain DUN1, stronger effect = lower value 0.95 | locus YDL185W, strain tfp1, stronger effect = lower value 0.927 | locus YDL192W, strain arf1, stronger effect = lower value 0.927 | locus YDR001C, strain nth1, stronger effect = lower value 0.991 | locus YDR069C, strain doa4, stronger effect = lower value 0.993 | locus YDR101C, strain arx1, stronger effect = lower value 0.948 | locus YDR137W, strain rgp1, stronger effect = lower value 1.01 | locus YDR150W, strain NUM1, stronger effect = lower value 0.974 | locus YDR159W, strain sac3, stronger effect = lower value 1.01 | locus YDR195W, strain ref2 1 | locus YDR297W, strain sur2, stronger effect = lower value 0.996 | locus YDR318W, strain mcm21, stronger effect = lower value 0.945 | locus YDR334W, strain swr1, stronger effect = lower value 1.01 | locus YDR335W, strain msn5, stronger effect = lower value 0.998 | locus YDR388W, stronger effect = lower value 0.947 | locus YDR392W, strain spt3, stronger effect = lower value 0.988 | locus YDR502C, strain sam2, stronger effect = lower value 0.926 | locus YEL003W, strain gim4, stronger effect = lower value 0.996 | locus YEL037C, strain rad23, stronger effect = lower value 0.987 | locus YEL061C, strain CIN8 (second series), stronger effect = lower value 0.989 | locus YEL061C, strain CIN8, stronger effect = lower value 0.935 | locus YER015W, strain faa2, stronger effect = lower value 0.995 | locus YER016W, strain bim1, stronger effect = lower value 1.01 | locus YER110C, stronger effect = lower value 0.952 | locus YER111C, strain swi4, stronger effect = lower value 0.999 | locus YER155C, strain BEM2 (second series), stronger effect = lower value 1.01 | locus YER155C, strain BEM2, stronger effect = lower value 0.963 | locus YFR010W, strain ubp6, stronger effect = lower value 0.993 | locus YGL078C, strain dbp3, stronger effect = lower value 0.975 | locus YGL086W, strain mad1, stronger effect = lower value 0.954 | locus YGL167C, strain pmr1, stronger effect = lower value 1 | locus YGL173C, strain kem1, stronger effect = lower value 1 | locus YGL227W, strain vid30, stronger effect = lower value 0.995 | locus YGL240W, strain doc1, stronger effect = lower value 1 | locus YGL248W, strain PDE1, stronger effect = lower value 0.943 | locus YGL253W, strain hxk2, stronger effect = lower value 1.03 | locus YHR013C, strain ard1, stronger effect = lower value 1.01 | locus YHR027C, strain rpn1, stronger effect = lower value 1 | locus YHR079C, strain IRE1 (second series), stronger effect = lower value 0.974 | locus YHR079C, strain IRE1, stronger effect = lower value 1.02 | locus YHR094C, strain hxt1, stronger effect = lower value 0.965 | locus YHR129C, strain ARP1, stronger effect = lower value 0.943 | locus YHR142W, strain chs7, stronger effect = lower value 0.988 | locus YHR200W, strain rpn10, stronger effect = lower value 0.929 | locus YIL073C, strain SPO22, stronger effect = lower value 0.825 | locus YIL125W, strain kgd1, stronger effect = lower value 0.971 | locus YIR030C, strain dcg1, stronger effect = lower value 0.959 | locus YJL092W, strain hpr5, stronger effect = lower value 0.996 | locus YJL095W, strain BCK1 (second series), stronger effect = lower value 1 | locus YJL115W, strain asf1, stronger effect = lower value 0.999 | locus YJL129C, strain trk1, stronger effect = lower value 0.951 | locus YJL134W, strain LCB3, stronger effect = lower value 0.961 | locus YJL154C, strain vps35, stronger effect = lower value 0.981 | locus YJL164C, strain tpk1, stronger effect = lower value 1 | locus YJL166W, strain qcr8, stronger effect = lower value 0.997 | locus YJL168C, strain set2, stronger effect = lower value 0.956 | locus YJL187C, strain SWE1 (second series), stronger effect = lower value 0.942 | locus YJL187C, strain SWE1, stronger effect = lower value 0.996
0.896 (active) and 0.998 (inactive): locus YHR030C, strain SLT2, stronger effect = lower value
0.761 (active) and 1.01 (inactive): locus YJL095W, strain BCK1, stronger effect = lower value
